# Reference: PubChem BioAssay
# Values joined by “and” are separate entries in the source; they are usually repeats but may differ in a detail not shown here. Equal values may be shown once. Inconclusive results are not listed. Active and inactive are the calls of the source.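 The calls were made as follows, unless noted: active = normalized viability below 100% at a tested concentration; inactive = the rest.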
# Assays:
# [1] = growth inhibition of CRL1545 osteosarcoma cells, cell-based, cisplatin and BGB IC20 combos (AID 1671464); conditions: single agent, at 5 µM, stronger effect = higher value;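 also: cells exposed to compound for 96 hours before readout; 0% = vehicle DMSO and 100% = high DMSO killing control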
# [2] = growth inhibition of DIPG glioma cells, dose response, cell-based, SU-DIPG-XIII, MIPE4.0, CellTiter-Glo, qHTS (AID 1347061; cut-off not given, nearly all actives have AC50 up to about 37 µM;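 also: cells exposed to compound for 48 hours before readout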); conditions: SU-DIPG-XIII viability, CellTiter-Glo ATP luminescence
# [3] = growth inhibition of DIPG glioma cells, dose response, cell-based, SU-DIPG-IV, MIPE4.0, CellTiter-Glo, qHTS (AID 1347063; cut-off not given, nearly all actives have AC50 up to about 30 µM;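 also: compound exposure lasted 48 hours before the viability readout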); conditions: SU-DIPG-IV viability, CellTiter-Glo ATP luminescence
# [4] = SU-DIPG-VI glioma cell viability, MIPE4.0 library, CellTiter-Glo luminescence, qHTS (AID 1347066; cut-off not given, nearly all actives have AC50 up to about 30 µM;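 also: cells exposed to compound for 48 hours before readout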); conditions: CellTiter-Glo ATP luminescence
# [5] = growth inhibition of DIPG glioma cells, dose response, cell-based, JHH-DIPG-1, MIPE4.0, CellTiter-Glo, qHTS (AID 1347062; cut-off not given, nearly all actives have AC50 up to about 27 µM); conditions: JHH-DIPG-1 viability, CellTiter-Glo ATP luminescence
# [6] = sensitizers of A549 cells to miR-34 induction, primary screen, imaging, A549 dox-inducible miR-34, nuclei and caspase counts (AID 1347080;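 active = compounds whose cell count with miR-34 switched on is under 0.7 times the count with it off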); conditions: A549 miR-34 inducible, Hoechst nuclei count, 48 h
# [7] = survival rescue of mitochondrial mutant cells in low glucose, primary screen, MELAS cybrids, Rieske KO mouse fibroblasts, CellTiter-Glo (AID 1508586;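 active = mean z-score across replicates of 1.96 or higher in either the MELAS or the Rieske mutant cell line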;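 also: z relative to plate mean and SD of compound and empty wells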)
# [8] = viability loss in pontine glioma line – cell-based, SU-DIPG-XXV, MIPE5.0, CellTiter-Glo, qHTS, dose response (AID 1347065; cut-off not given, nearly all actives have AC50 up to about 26 µM;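 also: cells exposed to compound for 48 hours before ATP readout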); conditions: CellTiter-Glo ATP luminescence
# [9] = SU-DIPG-XXV glioma cell viability, MIPE5.0 library, qHTS (AID 1347068; cut-off not given, nearly all actives have IC50 up to about 30 µM)
# [10] = JHH-DIPG-1 glioma cell viability, MIPE5.0 library, CellTiter-Glo luminescence, qHTS (AID 1347067; cut-off not given, nearly all actives have AC50 up to about 26 µM;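 also: cells exposed to compound for 48 hours before readout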); conditions: JHH-DIPG-1 glioma viability, CellTiter-Glo ATP luminescence
# [11] = modifiers of HSF1 nuclear foci, imaging, Selleck Cancer Library (AID 1347162; in the data active = plate-normalised HSF1 focus index below about 0.46); conditions: human cells, at 10 µM; SSMD: measured here: HSF1 foci SSMD mean; cell count: measured here: cell number; plate-normalised HSF1 focus index: stronger effect = lower value
# [12] = ovarian cancer cell viability with rucaparib, profiling panel, oncology-focused library, rucaparib conditional (AID 1508598); conditions: patient-derived ovarian cancer cells, CellTiter-Glo viability, 144 h, stronger effect = lower value
# [13] = stronger effect = lower value, cell number ratio, induced over uninduced
# [14] = measured here: relative caspase fold change +Dox/-Dox
# [15] = measured here: total cells with miR-34 induction, stronger effect = lower value
# [16] = measured here: total cells without miR-34 induction
# [17] = MELAS cybrid survival, CellTiter-Glo 48 h, stronger effect = higher value
# [18] = Rieske KO mouse fibroblast survival, CellTiter-Glo 72 h
smiles,measurement,setting,value
CC(C)(C)OC(=O)Nc1ccc(-c2cc(C(=O)NCCCCCCC(=O)NO)no2)cc1,inhibition,[1],94% and 95%
CC(=O)N1CCN(c2ccc(OCc3nn(C)c(C)c3-c3cccc4c(CCCOc5cc(C)c(Cl)c(C)c5)c(C(=O)O)n(Cc5cccnc5)c34)cc2)CC1,outcome,[2],inactive
same,AC50,[3],23.5 µM (active)
same,AC50,[4],20.9 µM (active)
C/C=C(/C)C(=O)O[C@H]1C(C)=C[C@]23C(=O)[C@@H](C=C(CO)[C@@H](O)[C@]12O)[C@H]1[C@@H](C[C@H]3C)C1(C)C,outcome,[2],inactive
same,AC50,[4],20.9 µM (active)
O=c1c2ccccc2nc2n1CCc1c-2[nH]c2ccccc12,outcome,[2],inactive
same,outcome,[5],inactive
same,outcome,[4],inactive
same,fold change,[6]; [13],0.916 (inactive) and 0.956 (inactive)
same,fold change,[6]; [14],0.977 and 0.922
same,cell count,[6]; [15],6410 and 7870
same,cell count,[6]; [16],6990 and 8230
same,z-score,[7]; [17],-0.312 (inactive)
same,z-score,[7]; [18],0.166
Cc1ccc2c(c1)c1c(n2CCc2ccc(C)nc2)CCN(C)C1,outcome,[2],inactive
same,outcome,[3],inactive
same,outcome,[4],inactive
O=C1C(CCC(O)c2ccc(F)cc2)C(c2ccc(O)cc2)N1c1ccc(F)cc1 (stereo not given),outcome,[2],inactive
same,outcome,[5],inactive
same,outcome,[4],inactive
same,fold change,[6]; [13],0.893 (inactive) and 0.906 (inactive)
same,fold change,[6]; [14],1.57 and 0.763
same,cell count,[6]; [15],7660 and 7830
same,cell count,[6]; [16],8580 and 8640
same,z-score,[7]; [17],-0.505 (inactive)
same,z-score,[7]; [18],-0.0457
O=C(C1CC1)N1CC[C@@H](Cn2c(-c3ccc(-c4ccc5occc5c4)cc3)nc3cnccc32)C1,outcome,[2],inactive
same,AC50,[8],18.6 µM (active)
same,outcome,[4],inactive
same,outcome,[9],inactive
C[C@@H](NCc1cc2ccccc2[nH]1)c1cccc2ccccc12,outcome,[2],inactive
same,outcome,[3],inactive
same,AC50,[8],26.3 µM (active)
same,outcome,[4],inactive
same,AC50,[10],14.8 µM (active)
CCOC(=O)C1=C(C)NC2=C(C(=O)CC(C)(C)C2)C1c1ccc(-c2ccccc2)cc1 (stereo not given),outcome,[2],inactive
same,AC50,[3],14.8 µM (active)
same,AC50,[8],23.5 µM (active)
same,outcome,[9],inactive
CN1CCN(c2cc(C(=O)Nc3ccc4c(c3)-c3c(c(C(N)=O)nn3-c3ccc(F)cc3)CC4)c(Cl)cn2)CC1,AC50,[2],9.35 µM (active)
same,AC50,[3],18.7 µM (active)
same,AC50,[8],10.5 µM (active)
same,AC50,[4],23.5 µM (active)
same,AC50,[10],13.2 µM (active)
Cc1coc2c1C(=O)C(=O)c1c-2ccc2c(C)cccc12,outcome,[2],inactive
same,outcome,[5],inactive
same,fold change,[6]; [13],0.847 (inactive)
same,fold change,[6]; [14],1.93
same,cell count,[6]; [15],7470
same,cell count,[6]; [16],8830
same,z-score,[7]; [17],-0.324 (inactive)
same,z-score,[7]; [18],-1
C=C1[C@H](n2cnc3c(=O)[nH]c(N)nc32)C[C@H](O)[C@H]1CO,outcome,[2],inactive
same,outcome,[4],inactive
CS(=O)(=O)N(Cc1ccco1)CC(O)Cn1c2ccccc2c2ccccc21 (stereo not given),outcome,[2],inactive
same,outcome,[8],inactive
same,outcome,[4],inactive
same,outcome,[10],inactive
same,outcome,[9],inactive
C[C@H](NC(=O)Cc1cc(F)cc(F)c1)C(=O)N[C@@H]1C(=O)N(C)c2ccccc2-c2ccccc21,AC50,[2],18.7 µM (active)
same,outcome,[8],inactive
same,outcome,[4],inactive
same,outcome,[10],inactive
same,outcome,[9],inactive
same,SSMD,[11],-0.743
same,cell count,[11],5760
same,plate-normalised HSF1 focus index,[11],0.981 (inactive)
same,viability,"[12]; at 0.000305 µM, OCI-C5x cells, with rucaparib 10 µM, 100% = cells with rucaparib alone",117% (inactive)
same,viability,"[12]; at 0.000305 µM, OCI-C5x cells, without rucaparib",120% (inactive)
same,viability,"[12]; at 0.000305 µM, OCI-P5x cells, with rucaparib 20 µM, 100% = cells with rucaparib alone",94.9% (active)
same,viability,"[12]; at 0.000305 µM, OCI-P5x cells, without rucaparib",97.1% (active)
same,viability,"[12]; at 0.00122 µM, OCI-C5x cells, with rucaparib 10 µM, 100% = cells with rucaparib alone",121% (inactive)
same,viability,"[12]; at 0.00122 µM, OCI-C5x cells, without rucaparib",124% (inactive)
same,viability,"[12]; at 0.00122 µM, OCI-P5x cells, with rucaparib 20 µM, 100% = cells with rucaparib alone",93.1% (active)
same,viability,"[12]; at 0.00122 µM, OCI-P5x cells, without rucaparib",102% (inactive)
same,viability,"[12]; at 0.00488 µM, OCI-C5x cells, with rucaparib 10 µM, 100% = cells with rucaparib alone",118% (inactive)
same,viability,"[12]; at 0.00488 µM, OCI-C5x cells, without rucaparib",127% (inactive)
same,viability,"[12]; at 0.00488 µM, OCI-P5x cells, with rucaparib 20 µM, 100% = cells with rucaparib alone",90.9% (active)
same,viability,"[12]; at 0.00488 µM, OCI-P5x cells, without rucaparib",102% (inactive)
same,viability,"[12]; at 0.0195 µM, OCI-C5x cells, with rucaparib 10 µM, 100% = cells with rucaparib alone",122% (inactive)
same,viability,"[12]; at 0.0195 µM, OCI-C5x cells, without rucaparib",129% (inactive)
same,viability,"[12]; at 0.0195 µM, OCI-P5x cells, with rucaparib 20 µM, 100% = cells with rucaparib alone",101% (inactive)
same,viability,"[12]; at 0.0195 µM, OCI-P5x cells, without rucaparib",97.6% (active)
same,viability,"[12]; at 0.0781 µM, OCI-C5x cells, with rucaparib 10 µM, 100% = cells with rucaparib alone",122% (inactive)
same,viability,"[12]; at 0.0781 µM, OCI-C5x cells, without rucaparib",132% (inactive)
same,viability,"[12]; at 0.0781 µM, OCI-P5x cells, with rucaparib 20 µM, 100% = cells with rucaparib alone",96.3% (active)
same,viability,"[12]; at 0.0781 µM, OCI-P5x cells, without rucaparib",104% (inactive)
same,viability,"[12]; at 0.313 µM, OCI-C5x cells, with rucaparib 10 µM, 100% = cells with rucaparib alone",131% (inactive)
same,viability,"[12]; at 0.313 µM, OCI-C5x cells, without rucaparib",145% (inactive)
same,viability,"[12]; at 0.313 µM, OCI-P5x cells, with rucaparib 20 µM, 100% = cells with rucaparib alone",90.1% (active)
same,viability,"[12]; at 0.313 µM, OCI-P5x cells, without rucaparib",99.7% (active)
same,viability,"[12]; at 1.25 µM, OCI-C5x cells, with rucaparib 10 µM, 100% = cells with rucaparib alone",142% (inactive)
same,viability,"[12]; at 1.25 µM, OCI-C5x cells, without rucaparib",144% (inactive)
same,viability,"[12]; at 1.25 µM, OCI-P5x cells, with rucaparib 20 µM, 100% = cells with rucaparib alone",97.9% (active)
same,viability,"[12]; at 1.25 µM, OCI-P5x cells, without rucaparib",99% (active)
same,viability,"[12]; at 5 µM, OCI-C5x cells, with rucaparib 10 µM, 100% = cells with rucaparib alone",146% (inactive)
same,viability,"[12]; at 5 µM, OCI-C5x cells, without rucaparib",141% (inactive)
same,viability,"[12]; at 5 µM, OCI-P5x cells, with rucaparib 20 µM, 100% = cells with rucaparib alone",87.4% (active)
same,viability,"[12]; at 5 µM, OCI-P5x cells, without rucaparib",90.3% (active)
